These results are taken from ChEMBL document CHEMBL1961873, “Compounds: GSK PKIS; Assays: Nanosyn kinase panel” (2012).

In assay [1] the target is Ribosomal protein S6 kinase alpha-6 (Homo sapiens) (UniProt Q9UK32). The following applies: at 1 µM.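 Note: each value is a mean inhibition of RSK4 from a GSK PKIS panel screen.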
Assay [2] addresses T1, Serine/threonine-protein kinase Sgk1 (Homo sapiens) (UniProt O00141).
T1 sequence (whole entry): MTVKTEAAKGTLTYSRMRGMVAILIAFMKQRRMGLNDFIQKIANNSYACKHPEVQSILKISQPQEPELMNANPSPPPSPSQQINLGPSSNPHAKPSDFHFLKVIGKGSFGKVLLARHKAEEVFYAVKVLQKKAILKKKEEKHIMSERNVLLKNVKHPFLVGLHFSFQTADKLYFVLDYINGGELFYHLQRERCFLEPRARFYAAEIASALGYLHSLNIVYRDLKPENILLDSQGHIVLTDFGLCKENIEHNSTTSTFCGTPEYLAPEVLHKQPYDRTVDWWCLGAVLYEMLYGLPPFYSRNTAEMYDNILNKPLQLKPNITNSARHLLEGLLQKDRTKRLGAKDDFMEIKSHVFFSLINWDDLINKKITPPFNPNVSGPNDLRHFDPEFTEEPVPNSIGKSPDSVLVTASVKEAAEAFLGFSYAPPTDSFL
The conditions noted are these: at 0.1 µM.

The target in assay [3] is T1, Serine/threonine-protein kinase Sgk1 (Homo sapiens). The conditions noted are these: at 1 µM.
For assay [4], the target named is T2, Serine/threonine-protein kinase Sgk2 (Homo sapiens) (UniProt Q9HBY8).
T2 sequence (whole entry): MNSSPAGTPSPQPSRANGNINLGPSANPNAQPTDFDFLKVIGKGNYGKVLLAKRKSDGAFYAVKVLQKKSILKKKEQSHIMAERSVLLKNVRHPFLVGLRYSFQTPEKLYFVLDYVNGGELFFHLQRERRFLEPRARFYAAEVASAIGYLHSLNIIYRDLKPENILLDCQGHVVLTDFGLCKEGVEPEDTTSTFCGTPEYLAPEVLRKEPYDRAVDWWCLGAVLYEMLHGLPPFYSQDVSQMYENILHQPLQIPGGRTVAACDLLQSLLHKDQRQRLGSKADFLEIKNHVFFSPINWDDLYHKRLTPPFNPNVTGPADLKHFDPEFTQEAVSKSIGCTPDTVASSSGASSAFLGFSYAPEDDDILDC
The conditions noted are these: at 0.1 µM.

The target of assay [5] is T2, Serine/threonine-protein kinase Sgk2 (Homo sapiens). The conditions noted are these: at 1 µM.
Assay [6] addresses T3, Serine/threonine-protein kinase Sgk3 (Homo sapiens) (UniProt Q96BR1).
T3 sequence (whole entry): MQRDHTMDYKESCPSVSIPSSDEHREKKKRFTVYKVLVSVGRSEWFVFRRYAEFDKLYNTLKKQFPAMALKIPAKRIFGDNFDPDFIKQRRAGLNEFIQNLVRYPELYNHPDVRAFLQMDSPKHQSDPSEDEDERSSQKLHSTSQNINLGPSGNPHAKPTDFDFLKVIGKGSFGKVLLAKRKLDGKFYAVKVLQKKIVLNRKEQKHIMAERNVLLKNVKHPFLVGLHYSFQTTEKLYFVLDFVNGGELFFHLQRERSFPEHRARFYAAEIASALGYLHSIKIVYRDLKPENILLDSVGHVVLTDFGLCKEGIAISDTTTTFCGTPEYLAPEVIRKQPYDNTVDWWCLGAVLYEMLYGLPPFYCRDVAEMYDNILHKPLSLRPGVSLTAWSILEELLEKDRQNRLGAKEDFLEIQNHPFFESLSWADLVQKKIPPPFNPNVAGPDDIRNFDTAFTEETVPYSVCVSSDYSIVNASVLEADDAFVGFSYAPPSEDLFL
The following applies: at 0.1 µM.

For assay [7], the target named is T3, Serine/threonine-protein kinase Sgk3 (Homo sapiens). The conditions noted are these: at 1 µM.
Assay [8] concerns the target 5'-AMP-activated protein kinase catalytic subunit alpha-1 (Homo sapiens) (UniProt Q13131). The conditions noted are these: at 0.1 µM.
Assay [9] shares this target. The conditions noted are these: at 1 µM.
Assay [10] has as its target 5'-AMP-activated protein kinase catalytic subunit alpha-2 (Homo sapiens) (UniProt P54646). The conditions noted are these: at 0.1 µM.
For assay [11] the target is unchanged. The conditions noted are these: at 1 µM.
Assay [12] deals with T4, NUAK family SNF1-like kinase 1 (Homo sapiens) (UniProt O60285).
T4 sequence (whole entry): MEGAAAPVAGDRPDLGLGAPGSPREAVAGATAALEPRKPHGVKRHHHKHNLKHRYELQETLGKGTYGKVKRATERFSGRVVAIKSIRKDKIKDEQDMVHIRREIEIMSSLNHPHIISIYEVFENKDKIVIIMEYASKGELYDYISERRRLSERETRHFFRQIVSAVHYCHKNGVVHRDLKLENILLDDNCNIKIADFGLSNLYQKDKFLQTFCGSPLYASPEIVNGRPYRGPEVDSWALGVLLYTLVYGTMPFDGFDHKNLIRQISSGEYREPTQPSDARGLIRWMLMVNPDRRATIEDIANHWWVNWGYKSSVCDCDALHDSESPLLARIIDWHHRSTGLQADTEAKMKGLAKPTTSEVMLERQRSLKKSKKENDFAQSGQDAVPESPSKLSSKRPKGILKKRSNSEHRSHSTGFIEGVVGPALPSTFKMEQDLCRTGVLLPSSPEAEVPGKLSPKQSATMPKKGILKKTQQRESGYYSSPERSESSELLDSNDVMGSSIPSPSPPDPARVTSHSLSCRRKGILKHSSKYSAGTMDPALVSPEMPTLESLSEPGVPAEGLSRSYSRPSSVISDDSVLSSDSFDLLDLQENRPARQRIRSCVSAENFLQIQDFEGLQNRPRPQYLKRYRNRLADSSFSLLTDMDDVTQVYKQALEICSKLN
The following applies: at 0.1 µM.

In assay [13] the target is T4, NUAK family SNF1-like kinase 1 (Homo sapiens). The following applies: at 1 µM.
Assay [14] addresses T5, Serine/threonine-protein kinase BRSK1 (Homo sapiens) (UniProt Q8TDC3).
T5 sequence (whole entry): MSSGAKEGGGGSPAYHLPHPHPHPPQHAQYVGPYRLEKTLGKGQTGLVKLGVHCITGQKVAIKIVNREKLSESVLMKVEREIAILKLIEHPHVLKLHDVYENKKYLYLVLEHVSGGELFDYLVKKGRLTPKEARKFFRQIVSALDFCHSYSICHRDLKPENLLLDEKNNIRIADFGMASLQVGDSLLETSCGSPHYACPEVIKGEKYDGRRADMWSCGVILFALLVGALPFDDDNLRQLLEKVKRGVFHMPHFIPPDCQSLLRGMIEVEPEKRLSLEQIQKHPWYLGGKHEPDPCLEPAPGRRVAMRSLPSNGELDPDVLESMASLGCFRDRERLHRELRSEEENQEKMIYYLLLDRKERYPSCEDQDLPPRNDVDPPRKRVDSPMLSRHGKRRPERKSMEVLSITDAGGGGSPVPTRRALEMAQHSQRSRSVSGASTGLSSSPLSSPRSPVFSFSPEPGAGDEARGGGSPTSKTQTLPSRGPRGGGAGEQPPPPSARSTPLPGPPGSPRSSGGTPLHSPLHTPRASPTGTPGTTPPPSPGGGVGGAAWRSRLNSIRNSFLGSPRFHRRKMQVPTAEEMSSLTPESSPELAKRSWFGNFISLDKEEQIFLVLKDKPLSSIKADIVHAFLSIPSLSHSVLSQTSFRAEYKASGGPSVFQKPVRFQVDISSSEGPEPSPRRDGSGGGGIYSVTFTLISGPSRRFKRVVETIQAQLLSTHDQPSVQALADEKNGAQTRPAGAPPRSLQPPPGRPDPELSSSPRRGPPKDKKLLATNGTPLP
The following applies: at 0.1 µM.

For assay [15], the target named is T5, Serine/threonine-protein kinase BRSK1 (Homo sapiens). The following applies: at 1 µM.
Assay [16] has as its target T6, Serine/threonine-protein kinase BRSK2 (Homo sapiens) (UniProt Q8IWQ3).
T6 sequence (whole entry): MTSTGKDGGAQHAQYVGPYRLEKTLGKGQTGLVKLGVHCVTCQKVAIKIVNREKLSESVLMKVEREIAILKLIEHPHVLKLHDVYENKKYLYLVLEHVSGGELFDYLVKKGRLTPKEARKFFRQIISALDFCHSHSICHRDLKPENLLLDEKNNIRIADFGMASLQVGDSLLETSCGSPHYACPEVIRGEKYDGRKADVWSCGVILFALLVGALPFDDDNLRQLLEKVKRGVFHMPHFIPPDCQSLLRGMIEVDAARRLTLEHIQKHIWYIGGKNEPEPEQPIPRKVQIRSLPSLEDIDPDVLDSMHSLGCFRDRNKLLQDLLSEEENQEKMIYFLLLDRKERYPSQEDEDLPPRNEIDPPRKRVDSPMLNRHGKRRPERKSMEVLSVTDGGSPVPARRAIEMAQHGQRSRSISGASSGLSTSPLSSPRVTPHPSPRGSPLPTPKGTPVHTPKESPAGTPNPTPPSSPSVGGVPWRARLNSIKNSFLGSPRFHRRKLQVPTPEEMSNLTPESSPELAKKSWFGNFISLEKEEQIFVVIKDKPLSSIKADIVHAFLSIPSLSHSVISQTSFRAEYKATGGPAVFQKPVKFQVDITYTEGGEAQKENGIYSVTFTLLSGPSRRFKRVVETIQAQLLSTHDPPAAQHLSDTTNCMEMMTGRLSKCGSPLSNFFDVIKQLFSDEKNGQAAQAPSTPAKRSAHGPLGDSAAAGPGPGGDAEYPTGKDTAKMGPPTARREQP
The following applies: at 0.1 µM.

Assay [17] addresses T6, Serine/threonine-protein kinase BRSK2 (Homo sapiens). The conditions noted are these: at 1 µM.
The target of assay [18] is Calcium/calmodulin-dependent protein kinase type 1D (Homo sapiens) (UniProt Q8IU85). The following applies: at 0.1 µM.
The target is the same in assay [19]. The conditions noted are these: at 1 µM.
Assay [20] addresses Calcium/calmodulin-dependent protein kinase type II subunit alpha (Homo sapiens) (UniProt Q9UQM7). The following applies: at 0.1 µM.

5'-AMP-activated protein kinase catalytic subunit alpha-1 (Homo sapiens), sequence (Q13131 whole entry, looked up): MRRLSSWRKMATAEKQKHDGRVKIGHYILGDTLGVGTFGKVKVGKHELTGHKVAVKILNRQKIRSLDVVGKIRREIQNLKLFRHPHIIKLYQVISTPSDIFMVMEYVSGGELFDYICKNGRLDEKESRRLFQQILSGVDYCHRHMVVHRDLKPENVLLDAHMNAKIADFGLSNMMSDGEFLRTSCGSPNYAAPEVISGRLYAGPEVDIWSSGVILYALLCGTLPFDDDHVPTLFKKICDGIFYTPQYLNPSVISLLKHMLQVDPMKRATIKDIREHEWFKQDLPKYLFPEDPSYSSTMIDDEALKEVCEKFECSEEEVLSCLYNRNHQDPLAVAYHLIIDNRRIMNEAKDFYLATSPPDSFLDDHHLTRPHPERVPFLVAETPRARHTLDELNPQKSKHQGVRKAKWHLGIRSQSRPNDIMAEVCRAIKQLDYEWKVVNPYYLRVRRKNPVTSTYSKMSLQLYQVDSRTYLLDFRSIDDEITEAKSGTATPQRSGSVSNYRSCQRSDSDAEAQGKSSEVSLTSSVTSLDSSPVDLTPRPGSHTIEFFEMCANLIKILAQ
5'-AMP-activated protein kinase catalytic subunit alpha-2 (Homo sapiens), sequence (P54646 whole entry, looked up): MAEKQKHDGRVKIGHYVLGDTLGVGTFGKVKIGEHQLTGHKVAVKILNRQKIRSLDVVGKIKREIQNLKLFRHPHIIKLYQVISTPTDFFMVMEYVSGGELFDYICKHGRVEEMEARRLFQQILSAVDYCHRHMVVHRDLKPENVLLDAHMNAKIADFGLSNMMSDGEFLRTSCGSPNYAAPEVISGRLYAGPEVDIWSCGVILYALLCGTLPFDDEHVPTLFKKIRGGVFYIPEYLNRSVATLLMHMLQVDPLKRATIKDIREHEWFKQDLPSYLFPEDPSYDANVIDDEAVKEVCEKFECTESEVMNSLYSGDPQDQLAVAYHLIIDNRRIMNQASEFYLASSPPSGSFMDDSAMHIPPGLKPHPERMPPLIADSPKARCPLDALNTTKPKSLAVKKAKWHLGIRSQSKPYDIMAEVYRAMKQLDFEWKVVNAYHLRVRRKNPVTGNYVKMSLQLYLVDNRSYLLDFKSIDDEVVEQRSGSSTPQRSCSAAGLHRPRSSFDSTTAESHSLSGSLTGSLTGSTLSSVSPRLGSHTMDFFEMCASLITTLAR
Ribosomal protein S6 kinase alpha-6 (Homo sapiens), sequence (Q9UK32 whole entry): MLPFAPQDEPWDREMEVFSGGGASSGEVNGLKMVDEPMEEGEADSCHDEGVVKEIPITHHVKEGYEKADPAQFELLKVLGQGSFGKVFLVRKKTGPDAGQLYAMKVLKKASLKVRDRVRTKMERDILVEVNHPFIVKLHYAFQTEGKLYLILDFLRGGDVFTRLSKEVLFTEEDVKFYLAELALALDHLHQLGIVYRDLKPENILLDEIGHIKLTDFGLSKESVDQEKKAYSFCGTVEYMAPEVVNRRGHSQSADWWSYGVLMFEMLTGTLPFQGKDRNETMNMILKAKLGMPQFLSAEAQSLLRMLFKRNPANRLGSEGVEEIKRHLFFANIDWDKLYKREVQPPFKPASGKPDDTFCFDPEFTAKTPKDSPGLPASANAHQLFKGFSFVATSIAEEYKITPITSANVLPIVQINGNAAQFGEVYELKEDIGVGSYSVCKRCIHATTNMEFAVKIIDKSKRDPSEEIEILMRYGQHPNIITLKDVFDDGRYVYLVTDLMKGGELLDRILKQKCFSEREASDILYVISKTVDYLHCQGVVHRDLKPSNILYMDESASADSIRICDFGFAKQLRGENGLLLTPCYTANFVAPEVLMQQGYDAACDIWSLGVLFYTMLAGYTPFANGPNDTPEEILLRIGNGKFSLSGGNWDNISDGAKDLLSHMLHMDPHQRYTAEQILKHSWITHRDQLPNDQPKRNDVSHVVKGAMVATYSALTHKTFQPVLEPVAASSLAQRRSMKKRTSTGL
Calcium/calmodulin-dependent protein kinase type II subunit alpha (Homo sapiens), sequence (Q9UQM7 whole entry): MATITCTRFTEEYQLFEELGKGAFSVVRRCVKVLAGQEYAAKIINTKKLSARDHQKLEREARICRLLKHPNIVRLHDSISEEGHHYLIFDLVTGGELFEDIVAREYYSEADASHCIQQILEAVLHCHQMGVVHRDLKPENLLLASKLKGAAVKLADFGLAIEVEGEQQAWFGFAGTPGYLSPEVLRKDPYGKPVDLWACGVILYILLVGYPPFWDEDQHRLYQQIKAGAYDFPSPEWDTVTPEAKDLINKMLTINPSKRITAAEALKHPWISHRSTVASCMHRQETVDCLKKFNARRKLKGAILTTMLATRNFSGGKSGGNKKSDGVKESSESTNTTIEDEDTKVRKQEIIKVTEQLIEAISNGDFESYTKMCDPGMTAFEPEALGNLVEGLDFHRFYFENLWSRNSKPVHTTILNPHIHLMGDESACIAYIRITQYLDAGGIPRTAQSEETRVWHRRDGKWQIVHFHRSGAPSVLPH
Calcium/calmodulin-dependent protein kinase type 1D (Homo sapiens), sequence (Q8IU85 whole entry, looked up): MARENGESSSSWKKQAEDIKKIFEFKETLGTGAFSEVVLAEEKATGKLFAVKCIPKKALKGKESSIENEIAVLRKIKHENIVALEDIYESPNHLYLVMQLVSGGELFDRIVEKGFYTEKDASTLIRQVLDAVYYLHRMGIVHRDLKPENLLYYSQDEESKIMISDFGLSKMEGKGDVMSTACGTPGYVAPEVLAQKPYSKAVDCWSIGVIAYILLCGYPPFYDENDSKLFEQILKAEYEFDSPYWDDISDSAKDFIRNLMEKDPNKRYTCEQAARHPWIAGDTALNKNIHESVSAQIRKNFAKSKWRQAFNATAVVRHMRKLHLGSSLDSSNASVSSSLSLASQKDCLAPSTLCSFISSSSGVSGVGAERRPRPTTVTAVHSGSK

As to `CC(=O)Nc1cccc(C#Cc2cncnc2Nc2ccc(OCc3cccc(F)c3)c(Cl)c2)n1`, the inhibition (usually the drop in the measured response relative to a control, in per cent) was -0.14% in [1]; 1.53% in [2]; 5.43% in [3]; 1.09% in [4]; -1% in [5]; 2.07% in assay [6]. For the same molecule, the inhibition in assay [7] was 4.12%; in assay [8] it was -0.86%; in [9], 3.32%; in assay [10] it was -1.09%; in assay [11], -0.66%; in assay [12] it was 2.57%. For the same molecule, the inhibition in assay [13] was 1.97%; in assay [14], -1.43%; in [15], 5.34%; in assay [16], 1.19%; in assay [17], 5.79%; in assay [18], 0.41%. The inhibition in assay [19] is 0.25%; in assay [20], 0.69%.

Consider `CCCN1CCC(Oc2cc(Nc3nc(Nc4cccc(F)c4C(N)=O)c4cc[nH]c4n3)c(OC)cc2Cl)CC1`, for which the inhibition in assay [1] is 4.14%; in assay [2] it was 0.54%; in assay [3] it was 0.96%; in assay [4], 0.41%; in [5], 1.93%; in assay [6], -0.88%. Besides, the inhibition in [7] was -2.21%; in assay [8] it was 3.28%; in assay [9], 8.12%; in [10] it was 1.83%; in assay [11], 6.28%; in assay [12], 7.21%. Besides, the inhibition in assay [13] is 9.7%; in [14], 0.4%; in [15] it was -0.28%; in assay [16], -0.51%; in assay [17] it was 0.24%; in assay [18], 3.19%. The results for the inhibition in [19] and in assay [20] were 23.1% and 0.13%, respectively.

Consider `CN1CCC(C(=O)Nc2n[nH]c3nnc(-c4ccccc4)cc23)CC1`, for which the inhibition amounted to 1.86% in assay [1]; 3.01% in [2]; 6.62% in assay [3]; 4.36% in assay [4]; 3.52% in [5]; 2.89% in assay [6]. Further, the inhibition turned out to be 5.04% in assay [7]; 5.95% in assay [8]; 5.95% in assay [9]; 4.12% in assay [10]; 5.01% in assay [11]; 1.18% in assay [12]. For the same molecule, the inhibition stood at 3.89% in assay [13]; 1.14% in [14]; 4.22% in assay [15]; 2.62% in assay [16]; 6.52% in assay [17]; 0.42% in [18]. Besides, the inhibition in [19] was found to be 1.89%; in assay [20], 3.75%.
